{"source": "PubChem BioAssay (NCI)", "key": {"[1]": {"assay": "NCI Yeast Anticancer Drug Screen. Data for the rad52 strain (AID 147);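 note: 0% = growth of vehicle-treated control cultures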", "conditions": "S. cerevisiae rad52 mutant growth inhibition, active compounds read high", "procedure,_shortened": "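Genetically altered yeast (DNA damage repair defect) treated with compound; inhibition calculated relative to vehicle.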"}, "[2]": {"assay": "NCI Yeast Anticancer Drug Screen. Data for the wt1 strain (AID 149);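 note: 0% = growth of vehicle-treated wt1 cultures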", "conditions": "S. cerevisiae wt1 strain (SPY 50644) growth inhibition, active compounds read high", "procedure,_shortened": "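Growth inhibition read against vehicle controls after compound exposure of the wt1 yeast strain.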"}, "[3]": {"assay": "NCI Yeast Anticancer Drug Screen. Data for the rad50EPP+ strain (AID 151);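 note: 0% = growth of vehicle-treated control cultures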", "conditions": "S. cerevisiae rad50 mutant strain, active compounds read high", "procedure,_shortened": "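Strain rad50EPP+; compound exposure; % growth inhibition vs vehicle.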"}, "[4]": {"assay": "NCI Yeast Anticancer Drug Screen. Data for the rad50 strain (AID 155);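 note: 0% = growth of vehicle-only cultures of the same strain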", "conditions": "S. cerevisiae rad50 strain growth inhibition, active compounds read high", "procedure,_shortened": "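Readout: growth inhibition relative to vehicle-treated cultures. Compound exposure was carried out in a genetically defined yeast strain deficient in DNA damage repair.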"}, "[5]": {"assay": "NCI Yeast Anticancer Drug Screen. Data for the mec2-1 strain (AID 157)", "conditions": "S. cerevisiae mec2-1 strain, active compounds read high", "procedure,_shortened": "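Cells of the genetically defined mec2-1 yeast strain are incubated with test compound. Inhibition of growth is calculated against vehicle-treated controls.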"}, "[6]": {"assay": "NCI Yeast Anticancer Drug Screen. Data for the sgs1 mgt1 strain (AID 161);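 note: 0% = growth of cultures given vehicle only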", "conditions": "S. cerevisiae sgs1 mgt1 strain, active compounds read high", "procedure,_shortened": "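Mutant yeast exposed to compound; growth scored against vehicle-only wells.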"}, "[7]": {"assay": "NCI Yeast Anticancer Drug Screen. Data for the CLN2oe strain (AID 163);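 note: 0% = growth of vehicle-only control cultures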", "conditions": "S. cerevisiae CLN2oe strain, active compounds read high", "procedure,_shortened": "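Strain altered in cell-cycle control, incubated with compound; growth compared to solvent-treated controls.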"}, "[8]": {"assay": "NCI Yeast Anticancer Drug Screen. Data for the cln2 rad14 strain (AID 165);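 note: 0% = growth equal to vehicle treated cultures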", "conditions": "S. cerevisiae cln2 rad14 strain, active compounds read high", "procedure,_shortened": "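The screen exposed genetically defined yeast (cln2 rad14) to test compounds and scored growth inhibition relative to vehicle-treated controls.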"}, "[9]": {"assay": "NCI Yeast Anticancer Drug Screen. Data for the bub3 strain (AID 167)", "conditions": "S. cerevisiae bub3 mutant strain, active compounds read high", "procedure,_shortened": "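Readout: yeast growth inhibition, expressed relative to vehicle-only wells. The test organism is a mutant strain from a panel with lesions in DNA repair or checkpoint genes.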"}, "[10]": {"assay": "NCI Yeast Anticancer Drug Screen. Data for the wt2 strain (AID 169);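 note: 0% = growth of vehicle-treated yeast cultures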", "conditions": "S. cerevisiae wt2 strain growth inhibition, active compounds read high", "procedure,_shortened": "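Steps: yeast strain treated with compound; growth recorded; inhibition calculated relative to cultures given vehicle alone.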"}, "[11]": {"assay": "NCI Yeast Anticancer Drug Screen. Data for the mlh1 strain (AID 171);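 note: 0% = growth of vehicle-treated control cultures of the same strain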", "conditions": "S. cerevisiae mlh1 strain growth inhibition, active compounds read high", "procedure,_shortened": "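Yeast screen: mutant strain plus compound, growth scored against vehicle control wells.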"}, "[12]": {"assay": "NCI Yeast Anticancer Drug Screen. Data for the mlh1 rad18 strain (AID 175)", "conditions": "S. cerevisiae mlh1 rad18 strain growth inhibition, active compounds read high", "procedure,_shortened": "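Compound-treated yeast growth, normalised to vehicle controls. Strain bears defined DNA repair mutations.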"}, "[13]": {"assay": "NCI Yeast Anticancer Drug Screen. Data for the rad18 strain (AID 177)", "conditions": "S. cerevisiae rad18 mutant growth inhibition, active compounds read high", "procedure,_shortened": "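Inhibition values reflect reduced yeast growth compared with vehicle-treated controls, using a strain engineered with a DNA damage repair defect.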"}, "[14]": {"conditions": "at 5.0 µM (retest, dose inferred, filed as 0.5)"}, "[15]": {"conditions": "at 50.0 µM (retest, dose inferred, filed as 5.0)"}}, "note": "About 79,000 compounds went through this panel and 15% of them were active in at least one assay; those are over-represented in the sample as a whole. Values without a mark were called inactive. Activity calls are given as the source filed them. Cut-off read from the data, not from the text of the source: active = growth inhibition above about 70%; inactive = the rest."}
{"smiles": "CC1=CCCC2C1(C)CCC(C)C2(C)Cc1cc(O)ccc1O", "note": "(stereo not drawn)", "values": [{"measurement": "growth inhibition", "setting": "[1]; at 1.2 µM", "result": 12, "unit": "%"}, {"measurement": "growth inhibition", "setting": "[1]; at 3.7 µM", "result": 31, "unit": "%"}, {"measurement": "growth inhibition", "setting": "[1]; at 11.0 µM", "result": "70% (active)"}, {"measurement": "growth inhibition", "setting": "[1]; at 33.0 µM", "result": "98% (active)"}, {"measurement": "growth inhibition", "setting": "[1]; at 100.0 µM", "result": "93% (active)"}, {"measurement": "growth inhibition", "setting": "[2]; at 1.2 µM", "result": -5, "unit": "%"}, {"measurement": "growth inhibition", "setting": "[2]; at 3.7 µM", "result": 13, "unit": "%"}, {"measurement": "growth inhibition", "setting": "[2]; at 11.0 µM", "result": 31, "unit": "%"}, {"measurement": "growth inhibition", "setting": "[2]; at 33.0 µM", "result": "98% (active)"}, {"measurement": "growth inhibition", "setting": "[2]; at 100.0 µM", "result": "96% (active)"}, {"measurement": "growth inhibition", "setting": "[3]; at 1.2 µM", "result": -6, "unit": "%"}, {"measurement": "growth inhibition", "setting": "[3]; at 3.7 µM", "result": 39, "unit": "%"}, {"measurement": "growth inhibition", "setting": "[3]; at 11.0 µM", "result": 69, "unit": "%"}, {"measurement": "growth inhibition", "setting": "[3]; at 33.0 µM", "result": "86% (active)"}, {"measurement": "growth inhibition", "setting": "[3]; at 100.0 µM", "result": "88% (active)"}, {"measurement": "growth inhibition", "setting": "[4]; at 1.2 µM", "result": -3, "unit": "%"}, {"measurement": "growth inhibition", "setting": "[4]; at 3.7 µM", "result": 19, "unit": "%"}, {"measurement": "growth inhibition", "setting": "[4]; [14]", "result": 22, "unit": "%"}, {"measurement": "growth inhibition", "setting": "[4]; at 11.0 µM", "result": 51, "unit": "%"}, {"measurement": "growth inhibition", "setting": "[4]; at 33.0 µM", "result": "98% (active)"}, {"measurement": "growth inhibition", "setting": "[4]; [15]", "result": "96% (active)"}, {"measurement": "growth inhibition", "setting": "[4]; at 50.0 µM", "result": "88.9% (active)"}, {"measurement": "growth inhibition", "setting": "[4]; at 100.0 µM", "result": "93% (active)"}, {"measurement": "growth inhibition", "setting": "[5]; at 1.2 µM", "result": 5, "unit": "%"}, {"measurement": "growth inhibition", "setting": "[5]; at 3.7 µM", "result": 17, "unit": "%"}, {"measurement": "growth inhibition", "setting": "[5]; [14]", "result": 46, "unit": "%"}, {"measurement": "growth inhibition", "setting": "[5]; at 11.0 µM", "result": 45, "unit": "%"}, {"measurement": "growth inhibition", "setting": "[5]; at 33.0 µM", "result": "99% (active)"}, {"measurement": "growth inhibition", "setting": "[5]; [15]", "result": "97% (active)"}, {"measurement": "growth inhibition", "setting": "[5]; at 50.0 µM", "result": "90.6% (active)"}, {"measurement": "growth inhibition", "setting": "[5]; at 100.0 µM", "result": "95% (active)"}, {"measurement": "growth inhibition", "setting": "[6]; [14]", "result": 39, "unit": "%"}, {"measurement": "growth inhibition", "setting": "[6]; [15]", "result": "97% (active)"}, {"measurement": "growth inhibition", "setting": "[6]; at 50.0 µM", "result": "90.5% (active)"}, {"measurement": "growth inhibition", "setting": "[7]; at 1.2 µM", "result": -73, "unit": "%"}, {"measurement": "growth inhibition", "setting": "[7]; at 3.7 µM", "result": -57, "unit": "%"}, {"measurement": "growth inhibition", "setting": "[7]; at 11.0 µM", "result": -91, "unit": "%"}, {"measurement": "growth inhibition", "setting": "[7]; at 33.0 µM", "result": "97% (active)"}, {"measurement": "growth inhibition", "setting": "[7]; at 100.0 µM", "result": "87% (active)"}, {"measurement": "growth inhibition", "setting": "[8]; [14]", "result": 10, "unit": "%"}, {"measurement": "growth inhibition", "setting": "[8]; [15]", "result": "97% (active)"}, {"measurement": "growth inhibition", "setting": "[8]; at 50.0 µM", "result": "88.5% (active)"}, {"measurement": "growth inhibition", "setting": "[9]; at 1.2 µM", "result": 9, "unit": "%"}, {"measurement": "growth inhibition", "setting": "[9]; at 3.7 µM", "result": 18, "unit": "%"}, {"measurement": "growth inhibition", "setting": "[9]; [14]", "result": 44, "unit": "%"}, {"measurement": "growth inhibition", "setting": "[9]; at 11.0 µM", "result": 60, "unit": "%"}, {"measurement": "growth inhibition", "setting": "[9]; at 33.0 µM", "result": "99% (active)"}, {"measurement": "growth inhibition", "setting": "[9]; [15]", "result": "96% (active)"}, {"measurement": "growth inhibition", "setting": "[9]; at 50.0 µM", "result": "88.6% (active)"}, {"measurement": "growth inhibition", "setting": "[9]; at 100.0 µM", "result": "93% (active)"}, {"measurement": "growth inhibition", "setting": "[10]; at 1.2 µM", "result": -28, "unit": "%"}, {"measurement": "growth inhibition", "setting": "[10]; at 3.7 µM", "result": -7, "unit": "%"}, {"measurement": "growth inhibition", "setting": "[10]; at 11.0 µM", "result": "98% (active)"}, {"measurement": "growth inhibition", "setting": "[10]; at 33.0 µM", "result": "97% (active)"}, {"measurement": "growth inhibition", "setting": "[10]; at 100.0 µM", "result": "89% (active)"}, {"measurement": "growth inhibition", "setting": "[11]; at 1.2 µM", "result": -1, "unit": "%"}, {"measurement": "growth inhibition", "setting": "[11]; at 3.7 µM", "result": 19, "unit": "%"}, {"measurement": "growth inhibition", "setting": "[11]; at 11.0 µM", "result": 38, "unit": "%"}, {"measurement": "growth inhibition", "setting": "[11]; at 33.0 µM", "result": "98% (active)"}, {"measurement": "growth inhibition", "setting": "[11]; at 100.0 µM", "result": "94% (active)"}, {"measurement": "growth inhibition", "setting": "[12]; [14]", "result": "83% (active)"}, {"measurement": "growth inhibition", "setting": "[12]; [15]", "result": "93% (active)"}, {"measurement": "growth inhibition", "setting": "[12]; at 50.0 µM", "result": "88% (active)"}, {"measurement": "growth inhibition", "setting": "[13]; at 1.2 µM", "result": 1, "unit": "%"}, {"measurement": "growth inhibition", "setting": "[13]; at 3.7 µM", "result": 24, "unit": "%"}, {"measurement": "growth inhibition", "setting": "[13]; at 11.0 µM", "result": 66, "unit": "%"}, {"measurement": "growth inhibition", "setting": "[13]; at 33.0 µM", "result": "98% (active)"}, {"measurement": "growth inhibition", "setting": "[13]; at 100.0 µM", "result": "94% (active)"}]}
